15 compounds from PubChem BioAssay (EPA / NIEHS) can be followed below.

Calls of active or inactive are those of the source. Rule for the calls: active = hit-call score of the fitted dose curve at least 0.9, where 1 is the maximum; inactive = score below 0.9.

The experiment is described as follows: BSK_3C_Vis: BioMAP Diversity Plus: 3C Assay for Morphology Visualization (AID 2283025).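 Note: fitted both ways so gain or loss versus DMSO counts.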 As to conditions: primary human endothelial cells (HUVEC). As for the experimental part: BSK_3C is a cell-based, multiplexed-readout assay that uses umbilical vein endothelium, a human vascular primary cell, with measurements taken at 24 hours after chemical dosing in a 96-well plate.BSK_3C_Vis is an assay component measured in the BSK_3C assay. It measures NA related to cell morphology using light microscopy technology.Data from the assay component BSK_3C_Vis was analyzed into 1 assay endpoint. This assay endpoint, BSK_3C_Vis, was analyzed with bidirectional fitting relative to DMSO as the negative control and baseline of activity. Using a type of morphology reporter, gain or loss-of-signal activity can be used to understand changes in the background control. Furthermore, this assay endpoint can be referred to as a secondary readout, because this assay has produced multiple assay endpoints where this one serves a background control function. To generalize the intended target to other relatable targets, this assay endpoint is annotated to the cell morphology intended target family, where the subfamily is cell conformation.
The levels of cell surface (or secreted, indicated by the prefix "s") biomarker endpoints were measured by ELISA. Overt cytotoxicity to cells in confluent adherent cultures (all systems other than the BT system) was assessed by measuring total protein levels using sulforhodamine B (SRB) staining in parallel cultures at the time of biomarker measurements, indicated as SRB endpoints. For proliferation assays for adherent cell types, individual cell types are cultured at sub-confluence and relative cell numbers quantified by SRB staining at time points optimized for each system (48 h: 3C and CASM3C systems; 72 h: BT and HDF3CGF systems; 96 h: SAg system). SRB was performed by staining cells with 0.1% SRB after fixation with 10% TCA and reading wells at 560 nm.Viability and proliferation of PBMC (T cells) was quantified by Alamar Blue reduction for the SAg and BT systems. For PBMC viability (referred to as PBMC Cytotoxicity within the assay endpoint names), cells were plated (75,000/well in a 96-well plate) and then chemical samples added for 1 h before addition of activators, SEB and TSST-1 (20 ng/mL final concentration each). Cells were incubated for 90 h. Then, Alamar Blue (20 uL/well) (Invitrogen, Cat DAL1100) was added for 6 h, and the plates were read with a fluorescence microplate reader at 546/580 nm (excitation/emission). For PBMC proliferation, cells were plated and activated as above but incubated for only 16 h prior to addition of Alamar Blue. Plates were read after 6 h.
Consider `O=C(C(=O)c1ccccc1)c1ccccc1`, for which the result was inactive.

As for `Cc1cc(-n2nc3ccc(Cl)cc3n2)c(O)c(C(C)(C)C)c1`, the result was inactive.

Regarding `CC(C)CC(=O)CC(C)CC(C)C` (stereo not given), the half-maximal activity concentration (AC50) is 37.8 µM (active).

On to `CC[N+](CC)(CC(=O)Nc1c(C)cccc1C)Cc1ccccc1`, for which the AC50 is 39.8 µM (active).

For the compound `CN(C)c1ccc(C(c2ccccc2)c2ccc(N(C)C)cc2)cc1`, the AC50 was 13 µM (active).

As for `Cc1cccnc1`, the outcome was inactive.

Regarding `CCCCCCCCCCCCCCCCCC[N+](C)(C)C`, the concentration at half-maximal activity (AC50) is 1.34 µM (active).

On to `Oc1cccc2ccccc12`, for which the result was inactive.

For the compound `CN(C)CCC(c1ccc(Cl)cc1)c1ccccn1` (stereo not given), the result was inactive.

Consider `CCCCCCC(O)CCCCCCCCCCC(=O)OC` (stereo not given), for which the result was inactive.

With `COC(=O)/C=C\C(=O)OC`, the result was inactive.

Take `Sc1nc2ccccc2s1`: the outcome was inactive.

Regarding `CCC(C)=NO`, the result was inactive.

`CCCCCCCCCC/C=C/C1CC(=O)OC1=O` (stereo not given): the result was inactive.

As for `CCCCCCCCCCC1CO1` (stereo not given), the AC50 was 37.8 µM (active).

Usually AC50 stands for the concentration at which the activity in the assay is half-maximal.
